Key:
Conditions in all cases: concentration: 1 μM,replicates: in singlicate; n = 1
[1] = tested on: DYRK1B
[2] = tested on: DYRK2
[3] = tested on: EGFR
[4] = tested on: EIF2AK1
[5] = tested on: EPHA1
[6] = tested on: EPHA2
[7] = tested on: EPHA3
[8] = tested on: EPHA4
[9] = tested on: EPHA5
[10] = tested on: EPHA6
[11] = tested on: EPHA7
[12] = tested on: EPHA8
[13] = tested on: EPHB1
[14] = tested on: EPHB2
[15] = tested on: EPHB3
[16] = tested on: EPHB4
[17] = tested on: EPHB6
[18] = tested on: ERBB2
[19] = tested on: ERBB3
[20] = tested on: ERBB4
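Also: KINOMEscan kinase panel screen.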

SMILES | %Inh [1] | %Inh [2] | %Inh [3] | %Inh [4] | %Inh [5] | %Inh [6] | %Inh [7] | %Inh [8] | %Inh [9] | %Inh [10] | %Inh [11] | %Inh [12] | %Inh [13] | %Inh [14] | %Inh [15] | %Inh [16] | %Inh [17] | %Inh [18] | %Inh [19] | %Inh [20]
Cl.c1ccc(Oc2ccc(Nc3ccnc4cc(-c5ccc(CN6CCNCC6)o5)ccc34)cc2)nc1 [GW567142] | 0% | 33% | 97.7% | 0% | 77% | 0% | 16% | 0% | 0% | 0% | 0% | 10% | 0% | 0% | 0% | 4% | 96.2% | 92% | 97% | 42%
Cn1ccc2ncnc(Oc3ccc(NC(=O)Nc4cncc(C(F)(F)F)c4)c(Cl)c3)c21 | 5% | 0% | 0% | 0% | 17% | 81% | 92.5% | 57% | 45% | 97.5% | 74% | 95.4% | 45% | 82% | 37% | 35% | 66% | 24% | 0% | 2%
C[C@@H](Oc1cc(-n2cnc3cc(-c4cnn(C)c4)ccc32)sc1C(N)=O)c1ccccc1Cl [GSK580432] | 0% | 21% | 28% | 15% | 19% | 29% | 20% | 7% | 0% | 28% | 4% | 34% | 29% | 0% | 16% | 19% | 93.7% | 0% | 0% | 0%
C[C@@H](Oc1cc(-n2cnc3ccc(-c4ccncc4)cc32)sc1C(N)=O)c1ccccc1Cl [GSK483724] | 91.5% | 48% | 36% | 4% | 17% | 19% | 0% | 2% | 0% | 16% | 14% | 23% | 26% | 0% | 9% | 10% | 0% | 14% | 0% | 41%
COC(=O)c1cccc(NC(=O)NC2CCN(c3ccnc(NCc4ccc(F)cc4)n3)CC2)c1 [GSK1379860] | 21% | 2% | 51% | 0% | 0% | 10% | 0% | 6% | 0% | 8% | 18% | 19% | 14% | 0% | 11% | 4% | 0% | 21% | 8% | 6%
Cn1ccc2ncnc(Oc3ccc(NC(=O)Nc4cnn(C(C)(C)C)c4)c(Cl)c3)c21 | 62% | 6% | 25% | 0% | 0% | 22% | 54% | 23% | 18% | 89% | 27% | 41% | 15% | 50% | 29% | 15% | 48% | 31% | 9% | 12%
CN1CCN(CCNc2nc3cc(Oc4ccc(NC(=O)Nc5cc(C(F)(F)F)ccc5F)cc4)ccc3[nH]2)CC1.Cl.Cl [GW768504] | 15% | 0% | 0% | 0% | 0% | 4% | 0% | 28% | 0% | 51% | 0% | 23% | 17% | 34% | 14% | 17% | 25% | 0% | 0% | 0%
Cc1nnc(-c2ccc3occ(-c4ccc(S(C)=O)cc4)c3n2)o1 (centres unmarked) | 0% | 0% | 0% | 0% | 0% | 3% | 4% | 23% | 1% | 17% | 0% | 0% | 0% | 0% | 10% | 12% | 0% | 17% | 0% | 0%
CC(C(=O)NC1CCN(c2ccnc(Nc3ccc(F)cc3)n2)C1)c1ccc(Cl)cc1 (centres unmarked) [GSK1379713] | 12% | 10% | 28% | 0% | 0% | 14% | 0% | 0% | 0% | 0% | 5% | 14% | 10% | 0% | 0% | 0% | 0% | 25% | 0% | 0%
COc1cc(Nc2nccc(N3CCC(NC(=O)c4cccc(C#N)c4)C3)n2)cc(OC)c1OC (centres unmarked) [GSK1379751] | 15% | 0% | 29% | 0% | 11% | 2% | 0% | 4% | 0% | 0% | 0% | 0% | 4% | 0% | 8% | 19% | 86% | 41% | 16% | 31%

Source: PMC5540273 (PLoS ONE, 2017)
